For 40 compounds, AC50 and outcome results are on record in PubChem BioAssay (EPA / NIEHS).

Activity calls are given as the source filed them. Rule for the calls: active = hit-call score of the fitted dose curve at least 0.9, where 1 is the maximum; inactive = score below 0.9.

A short description of the assay: APR_HepG2_CellCycleArrest_72hr: Apredica 72-hour HepG2 Assay for Cell Cycle Arrest (AID 2282914). The settings on record: high-content imaging, actives raise or lower the signal. The procedure:
APR_HepG2_72hr is a cell-based, multiplexed-readout assay that uses HepG2, a human liver cell line, with measurements taken at 72 hours after chemical dosing in a 384-well plate.APR_HepG2_CellCycleArrest_72hr is one of 10 assay component(s) measured or calculated from the APR_HepG2_72hr assay. It is designed to make measurements of cell phenotype, a form of morphology reporter, as detected with fluorescence intensity signals by HCS Fluorescent Imaging technology.Data from the assay component APR_HepG2_CellCycleArrest_72hr was analyzed into 1 assay endpoint. This assay endpoint, APR_HepG2_CellCycleArrest_72hr, was analyzed with bidirectional fitting relative to DMSO as the negative control and baseline of activity. Using a type of morphology reporter, measures of all nuclear dna for gain or loss-of-signal activity can be used to understand the signaling at the pathway-level as they relate to the gene . Furthermore, this assay endpoint can be referred to as a primary readout, because this assay has produced multiple assay endpoints where this one serves a signaling function. To generalize the intended target to other relatable targets, this assay endpoint is annotated to the cell cycle intended target family, where the subfamily is arrest.
Cells were treated with dimethyl sulfoxide (DMSO) as a solvent control at a final concentration of 0.5% v/v or with compounds in DMSO with a resulting final DMSO concentration of 0.5% v/v. Compound treatment was done at concentrations of 0.39, 0.78, 1.56, 3.12, 6.24, 12.5, 25, 50, 100, and 200 uM in duplicate on each plate. Cells were treated with compounds for 1, 24, or 72 hr. Carbonyl […] m-chloro-phenylhydrazone (CCCP) and taxol were used as positive controls for mitochondrial function and cytoskeletal stability, respectively; DMSO served as the negative control for this experiment. Cells were fixed by the direct addition of 50 uL formaldehyde in Hank's Balanced Salt Solution (HBSS) to a final concentration of 3.7%. After incubation in the fixation medium for 30 min at room temperature (293-298 K), cells were rinsed twice with HBSS and treated with cell permeabilization buffer (16 uL of 0.5% Triton X-100) for 10 min at room temperature (293-298 K) before labeling. For mitochondrial membrane potential and mitochondrial measurements, pre-fixed cells were incubated with 50 uL of MitoTracker Red CMXRos (Invitrogen) at a concentration of 250 nM for 30 min before fixation. In the remaining cases, post-fixed cells were labeled by incubation with a multiplexed mixture of primary antibodies in HBSS for 60 min at room temperature (293-298 K) to detect immunoreactivity of c-Jun (1:500), phospho-histone H3 (1:100), phospho-histone H2A.x (1:200), p53 (1:400), alpha-tubulin (1:200) and Hoechst 33342 (2 ug/mL). Cells were labeled for multiplexed imaging on two separate plates: a) Hoechst 33342, MitoTracker Red, phospho-histone H3, and alpha-tubulin, and b) Hoechst 33342, phospho-histone H2A.x, and c-Jun. A final rinse with HBSS (50 uL) was performed before analysis. The primary and secondary antibodies for the proteins were phospho-histone H3 (rabbit anti-phospho-histone H3 and FITC-donkey anti-rabbit IgG), phospho-histone H2A.x (mouse anti-phospho-histone H2A.x and FITC-donkey anti-mouse IgG), c-Jun (rabbit anti-phospho-c-Jun and Cy3-donkey anti-rabbit IgG), p53 (sheep anti-p53 and Cy5-donkey anti-sheep IgG), alpha-tubulin (mouse anti-alpha-tubulin and Cy5-donkey anti-mouse IgG). These antibodies are available as the CellCiphr HepG2 assay kit (Millipore).Digital images of each well were captured using a Cellomics ArrayScan VTI (Thermo Scientific Cellomics) (0.8 NA objective, 0.63x optical coupler, and XF-93 filter set) at 20x magnification. The images were acquired using the autofocus feature of the ArrayScan instrument, which entails the following steps. First, the camera focuses on channel 1 (Hoechst 33342), where nuclei are identified. Second, a Z offset of 1 um is used for capturing mitochondria (MitoTracker Red). […]
As for `Nc1ccc(Cl)cc1N`, the concentration at half-maximal activity (AC50) was 1.46 µM (active). The same measure, in the same setting: the result for `c1ccc2c(c1)-c1cccc3cccc-2c13` reads 111 µM (active). Take `Clc1ccc(C(c2ccc(Cl)cc2)C(Cl)(Cl)Cl)cc1`: the result was inactive. For `Cc1cccc(N)c1N`, the half-maximal activity concentration (AC50) is 7.98 µM (active). Take `C1=Cc2cccc3cccc1c23`: the compound was called inactive.

In the case of `Nc1ccc(Cc2ccc(N)cc2)cc1`, the outcome was inactive. Turning to `CCN(CC)CCO`, the compound was called inactive. Consider `CN(C)C(=O)Nc1ccc(Cl)cc1`, for which the call was inactive. With `Cc1cc(N=Nc2ccccc2C)ccc1N`, the concentration at half-maximal activity (AC50) is 21.5 µM (active). With `Clc1ccc(Cl)c(Cl)c1`, the compound was called inactive.

On to `CC(C)COC(=O)c1ccccc1C(=O)OCC(C)C`, for which the half-maximal activity concentration (AC50) is 76.2 µM (active). `Cc1ccc(N=C=O)cc1N=C=O`: the compound was classed as inactive. As for `CCCCCOC(=O)c1ccccc1C(=O)OCCCCC`, the half-maximal activity concentration (AC50) is 95.9 µM (active). As for `Oc1ccccc1Cl`, the outcome was inactive. Take `CC(C)N(Cc1ccccc1)C(=O)C(C)(C)C`: the call was inactive. On to `Oc1ccc2ccc3cccc4ccc1c2c34`, for which the compound was called inactive. Turning to `[O-][Cl+]O`, the result was inactive. On to `OCCCBr`, for which the result was inactive.

For the compound `Brc1ccc(Oc2ccccc2)cc1`, the compound was classed as inactive. Turning to `ClC1=C(Cl)C2(Cl)C3C(Cl)C=CC3C1(Cl)C2(Cl)Cl` (stereo not given), the AC50 is 26.7 µM (active). `[As]#[In]`: the compound was classed as inactive.

With `C[C@]12C=CC3=C4CCC(=O)C=C4CC[C@H]3[C@@H]1CC[C@@H]2O`, the compound was called inactive. Turning to `O=C1CCCO1`, the compound was classed as inactive. For `c1ccc(NNc2ccccc2)cc1`, the AC50 is 104 µM (active). In the case of `Cc1ccc([N+](=O)[O-])cc1`, the call was inactive. Still for that read-out and setting: the result for `OCCCl` reads “inactive”. With `Cn1cc(-c2ccccc2)c(=O)c(-c2cccc(C(F)(F)F)c2)c1`, the half-maximal activity concentration (AC50) was 107 µM (active). For `COP(=S)(OC)SCN1C(=O)c2ccccc2C1=O`, the result was inactive. As to `Cc1ccc(N)c(N)c1`, the call was inactive. `CC(C)(OOC(C)(C)c1ccccc1)c1ccccc1`: the compound was called inactive. For the compound `CCCCC(CC)COC(=O)c1ccc(C(=O)OCC(CC)CCCC)c(C(=O)OCC(CC)CCCC)c1` (stereo not given), the outcome was inactive. For `Nc1cc(Cl)cc(C(=O)O)c1Cl`, the result was inactive. On to `C=CCc1ccc2c(c1)OCO2`, for which the compound was called inactive. For the compound `COC(=O)c1ccccc1N`, the compound was called inactive. In the case of `CC(C)(C)OOC(C)(C)CCC(C)(C)OOC(C)(C)C`, the AC50 was 55.1 µM (active). As to `COc1cc(C=O)cc2c1[C@H](COC(N)=O)[C@]1(OC(C)=O)ON2C[C@H]2[C@@H]1N2C(C)=O`, the result was inactive. In the case of `CCNS(=O)(=O)C(F)(F)C(F)(F)C(F)(F)C(F)(F)C(F)(F)C(F)(F)C(F)(F)C(F)(F)F`, the AC50 is 36.4 µM (active). For the compound `N#CC(Br)(Br)C(N)=O`, the outcome was inactive. `CCCCOC(=O)c1ccccc1C(=O)OCc1ccccc1`: the AC50 was 92.5 µM (active). On the same count and under the same terms, the result for `ClC1=C(Cl)[C@]2(Cl)[C@H]3[C@H]([C@@H]4C=C[C@H]3C4)[C@@]1(Cl)C2(Cl)Cl` reads 16.2 µM (active).
